The results in this text go back to PubChem BioAssay (EPA / NIEHS).

Usually AC50 stands for the concentration giving half of the maximal activity seen.

Inconclusive results are not listed. The source made the active and inactive calls. How the source made its calls, unless noted: active means hit-call score of the fitted dose curve at least 0.9, where 1 is the maximum; inactive means score below 0.9.

The target of assay [1] is Myc proto-oncogene protein (Homo sapiens) (UniProt P01106). As to the kind of experiment: ATG_Myc_CIS: Attagene CIS-FACTORIAL HepG2 Assay for human Myelocytomatosis (Myc) Proto-Oncogene Transcription Factor (AID 2282990). The settings on record: HepG2, Attagene cis-reporter transcription factor activity; actives raise or lower the signal. Put shortly: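 HepG2, transient MRTU transfection (cis promoters, endogenous TFs); 24 h dosing; TriZol RNA → oligo(dT) RT → PCR → 6-FAM primer extension → HpaI cut → CE. Bidirectional fit vs DMSO.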
Chain of Myc proto-oncogene protein (Homo sapiens) (P01106 whole entry, looked up): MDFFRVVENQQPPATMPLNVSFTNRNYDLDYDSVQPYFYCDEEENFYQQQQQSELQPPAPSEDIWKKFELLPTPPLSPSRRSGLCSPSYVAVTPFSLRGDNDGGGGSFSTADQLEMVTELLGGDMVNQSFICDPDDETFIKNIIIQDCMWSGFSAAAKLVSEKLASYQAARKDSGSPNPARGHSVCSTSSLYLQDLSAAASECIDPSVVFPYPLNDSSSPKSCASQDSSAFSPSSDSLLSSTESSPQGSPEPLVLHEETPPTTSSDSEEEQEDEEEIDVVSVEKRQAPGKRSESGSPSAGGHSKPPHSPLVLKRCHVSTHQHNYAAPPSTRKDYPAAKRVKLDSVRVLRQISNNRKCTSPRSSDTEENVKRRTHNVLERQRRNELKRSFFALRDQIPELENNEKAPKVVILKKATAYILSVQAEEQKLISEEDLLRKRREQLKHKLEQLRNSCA

The nature of assay [2]: ATG_NF_kB_CIS: Attagene CIS-FACTORIAL HepG2 Assay for human Nuclear Factor Kappa B (NF-kB) (AID 2282991). The settings on record: HepG2 Attagene cis-factorial NF-kB reporter mRNA; actives raise or lower the signal. Summed up: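 Fluorescence of labelled RT-PCR products separated by capillary electrophoresis gives reporter mRNA levels from transfected HepG2 cells exposed 24 h; values are fitted in both directions relative to DMSO.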

Assay [3] can be described thus: ATG_NRF2_ARE_CIS: Attagene CIS-FACTORIAL HepG2 Assay for human Nuclear Factor Erythroid 2 Related Factor 2 (NFR2) response to Antioxidant Response Elements (ARE) (AID 2282992). Conditions: HepG2 Attagene ARE/NRF2 reporter, transcription factor activity; actives raise or lower the signal. Summed up: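 Multiplexed reporter mRNA profiling in HepG2 after a 24 h chemical exposure. Curves fitted in both directions relative to DMSO negative control.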

Assay [4] can be described thus: ATG_Oct_MLP_CIS: Attagene CIS-FACTORIAL HepG2 Assay for human Octamer-Binding Transcription Factor (Oct) (AID 2282993). The settings on record: HepG2 Attagene cis-factorial Oct reporter, mRNA; actives raise or lower the signal. Summed up:
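Cells of the HepG2 line express promoter-controlled reporter sequences whose mRNA levels, after 24 h treatment, are measured by RT-PCR and capillary electrophoresis. Increases and decreases are scored relative to DMSO.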

For assay [5], the target named is Cellular tumor antigen p53 (Homo sapiens) (UniProt P04637). Kind of assay: ATG_p53_CIS: Attagene CIS-FACTORIAL HepG2 Assay for human p53 Transcription Factor (AID 2282994). The settings on record: HepG2 p53 cis-element reporter, Attagene mRNA; actives raise or lower the signal. Put shortly:
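Multiplexed reporter mRNA assay in human HepG2 liver cells; cis-regulated units report endogenous factor activity. Values come from bidirectional curve fitting against DMSO negative control after 24 h treatment.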

Assay [6] is described as follows: BSK_3C_TissueFactor: BioMAP Diversity Plus: 3C Assay for Tissue Factor Biomarker Activity (AID 2282997). The settings on record: BioMAP 3C HUVEC, tissue factor biomarker readout; actives raise or lower the signal. Put shortly: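 ELISA read-out of Tissue Factor levels on human umbilical vein endothelium collected 24 h after chemical dosing. Gain or loss of signal was fitted relative to DMSO.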

Assay [7] can be described thus: BSK_3C_uPAR: BioMAP Diversity Plus: 3C Assay for Urokinase-type plasminogen activator receptor (uPAR) Biomarker Activity (AID 2282998). The settings on record: BioMAP 3C HUVEC, uPAR biomarker ELISA; actives raise or lower the signal. Summed up: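 Endothelial primary cells of human umbilical vein origin received test chemical; 24 h later uPAR was assayed by ELISA. Fitting was bidirectional, DMSO as negative control.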

Assay [8] in a line: BSK_3C_VCAM1: BioMAP Diversity Plus: 3C Assay for Vascular cell adhesion molecule 1 (VCAM1) Biomarker Activity (AID 2282999). Conditions: BioMAP 3C HUVEC, VCAM1 ELISA, cytokine-stimulated; actives raise or lower the signal. Put shortly:
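Endothelial cells from human umbilical vein are treated with test chemical. At 24 h, VCAM-1 is measured by ELISA, and responses in either direction are fitted relative to DMSO.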
On the technique in general: In an ELISA, binding on a coated surface is turned into a signal by an enzyme label.

Assay [9] is described as follows: BSK_4H_Eotaxin3: BioMAP Diversity Plus: 4H Assay for Eotaxin 3 Biomarker Activity (AID 2283000).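 Further: CCL26 protein level quantified by ELISA in parallel with SRB cytotoxicity check.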 Conditions: primary human endothelial cells (HUVEC); actives raise or lower the signal. Summed up: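 Chemicals were added to human umbilical vein endothelium cultures, and Eotaxin-3 was quantified by ELISA at 24 h. Values were derived by bidirectional fitting with DMSO serving as negative control and activity baseline.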

In assay [10] the target is human Peroxisome Proliferator-activated Receptor alpha (PPARa), PPARA (gene 5465) (UniProt Q07869). Kind of assay: ATG_PPARa_TRANS: Attagene TRANS-FACTORIAL HepG2 Assay for human Peroxisome Proliferator-activated Receptor alpha (PPARa) (AID 2283001; active means hit-call score of the fitted dose curve at least 0.9, where 1 is the maximum). Put shortly:
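Reporter transcripts from GAL4-UAS units in transfected HepG2 were quantified 24 h after dosing. Detection used reverse transcription, PCR, fluorescent primer extension and capillary electrophoresis, with DMSO as baseline.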

Read-out in assay [11]: Intercellular Adhesion Molecule 1 (ICAM1), ICAM1 (gene 3383)
Kind of assay: BSK_3C_ICAM1: BioMAP Diversity Plus: 3C Assay for Intercellular Adhesion Molecule 1 (ICAM1) Biomarker Activity (AID 2283003). Conditions: primary human endothelial cells (HUVEC); actives raise or lower the signal. Put shortly:
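Primary human umbilical vein endothelial cells in the BioMAP 3C system were exposed to chemicals for 24 h, then ICAM-1 was quantified by ELISA. Activity was fitted bidirectionally against the DMSO negative control baseline.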

A short description of assay [12]: BSK_3C_Proliferation: Cell Proliferation Assessment in the BioMAP Diversity Plus: 3C Assay (AID 2283006). Conditions: primary human endothelial cells (HUVEC). Summed up: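 Human umbilical vein endothelial cells were grown sub-confluent and exposed to chemical for 48 h, then fixed with 10% TCA and stained with 0.1% sulforhodamine B; absorbance at 560 nm gave relative cell number, fitted bidirectionally against DMSO baseline.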

Assay [13] deals with Nuclear receptor subfamily 1 group I member 2 (Homo sapiens) (UniProt O75469). As to the kind of experiment: ATG_PXR_TRANS: Attagene TRANS-FACTORIAL HepG2 Assay for human Pregnane X Receptor (PXR) (AID 2283008; active means hit-call score of the fitted dose curve at least 0.9, where 1 is the maximum). Put shortly:
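Measures mRNA induction of a GAL4-UAS-driven reporter in human HepG2 cells transiently expressing PXR fused to Gal4, following 24 h treatment. DMSO served as negative control and baseline.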

Assay [14] deals with human RAR-related Orphan Receptor beta (RORb), RORB (gene 6096) (UniProt Q92753). Kind of assay: ATG_RORb_TRANS: Attagene TRANS-FACTORIAL HepG2 Assay for human RAR-related Orphan Receptor beta (RORb) (AID 2283010; active means hit-call score of the fitted dose curve at least 0.9, where 1 is the maximum). Summed up:
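HepG2 cells were transiently transfected with multiplexed GAL4-UAS reporter units expressing chimeric nuclear receptor–GAL4 proteins, then dosed for 24 h. Reporter mRNA was quantified by RT-PCR with fluorescent labelling and capillary electrophoresis; gain of signal was fitted relative to DMSO.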

Assay [15] addresses human RAR-related Orphan Receptor gamma (RORg), RORC (gene 6097) (UniProt P51449). As to the kind of experiment: ATG_RORg_TRANS: Attagene TRANS-FACTORIAL HepG2 Assay for human RAR-related Orphan Receptor gamma (RORg) (AID 2283011; active means hit-call score of the fitted dose curve at least 0.9, where 1 is the maximum). Put shortly:
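First, HepG2 liver cells were transfected with GAL4-UAS-driven reporter constructs and the RORg-Gal4 fusion. Next, they were treated with chemical for 24 h. Finally, reporter mRNA was quantified by RT-PCR and capillary electrophoresis, with upward activity fitted against DMSO.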

Assay [16] concerns the target Retinoic acid receptor RXR-alpha (Homo sapiens) (UniProt P19793). Kind of assay: ATG_RXRa_TRANS: Attagene TRANS-FACTORIAL HepG2 Assay for human Retinoid X Receptor alpha (RXRa) (AID 2283012; active means hit-call score of the fitted dose curve at least 0.9, where 1 is the maximum). Summed up: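 HepG2 cells transiently transfected with multiplexed GAL4-UAS reporter units and chimeric NR-GAL4 fusions, dosed 24 h. Reporter mRNA measured by RT-PCR, FAM labelling, HpaI digestion and capillary electrophoresis; gain-of-signal fitted relative to DMSO baseline.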

The target in assay [17] is Retinoic acid receptor alpha (Homo sapiens) (UniProt P10276). Kind of assay: ATG_RARa_TRANS: Attagene TRANS-FACTORIAL HepG2 Assay for human Retinoic Acid Receptor alpha (RARa) (AID 2283005; active means hit-call score of the fitted dose curve at least 0.9, where 1 is the maximum). Put shortly:
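Reporter transcripts, measured by RT-PCR with fluorescent labeling and capillary electrophoresis after 24 h dosing, reflect activity of an exogenous human RARa–GAL4 fusion in transiently transfected HepG2. Fitted for increase relative to DMSO.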

The target in assay [18] is Peroxisome proliferator-activated receptor gamma (Homo sapiens) (UniProt P37231). As to the kind of experiment: ATG_PPARg_TRANS: Attagene TRANS-FACTORIAL HepG2 Assay for human Peroxisome Proliferator-activated Receptor-gamma (PPARg) (AID 2283007; active means hit-call score of the fitted dose curve at least 0.9, where 1 is the maximum). Put shortly:
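Twenty-four hours after chemical dosing of transiently transfected HepG2 cells, isolated RNA was converted to cDNA, reporter sequences amplified and 6-FAM-labelled, then HpaI-digested and analysed by capillary electrophoresis. Signal increase against DMSO was fitted.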

Assay [19] has as its target human Retinoic Acid Receptor gamma (RARg), RARG (gene 5916) (UniProt P13631). As to the kind of experiment: ATG_RARg_TRANS: Attagene TRANS-FACTORIAL HepG2 Assay for human Retinoic Acid Receptor gamma (RARg) (AID 2283009; active means hit-call score of the fitted dose curve at least 0.9, where 1 is the maximum). Put shortly: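 HepG2 cells transiently transfected with multiplexed reporter units expressing chimeric RARg-GAL4 and GAL4-UAS-driven reporters; 24 h compound exposure. Reporter mRNA quantified by RT-PCR with fluorescent labelling and capillary electrophoresis; gain-of-signal fitted relative to DMSO baseline.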

Assay [20] has as its target human Peroxisome Proliferator-activated Receptor delta (PPARd), PPARD (gene 5467) (UniProt Q03181). Kind of assay: ATG_PPARd_TRANS: Attagene TRANS-FACTORIAL HepG2 Assay for human Peroxisome Proliferator-activated Receptor delta (PPARd) (AID 2283002; active means hit-call score of the fitted dose curve at least 0.9, where 1 is the maximum). Summed up: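 Transient HepG2 transfection (multiple GAL4-UAS RTUs, chimeric receptor-Gal4); 24 h dosing; total RNA → oligo(dT) RT → PCR → 6-FAM primer extension → HpaI cut → CE. Positive direction vs DMSO.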

Chain of Retinoic acid receptor RXR-alpha (Homo sapiens) (P19793 whole entry, looked up, the tested form may be a part): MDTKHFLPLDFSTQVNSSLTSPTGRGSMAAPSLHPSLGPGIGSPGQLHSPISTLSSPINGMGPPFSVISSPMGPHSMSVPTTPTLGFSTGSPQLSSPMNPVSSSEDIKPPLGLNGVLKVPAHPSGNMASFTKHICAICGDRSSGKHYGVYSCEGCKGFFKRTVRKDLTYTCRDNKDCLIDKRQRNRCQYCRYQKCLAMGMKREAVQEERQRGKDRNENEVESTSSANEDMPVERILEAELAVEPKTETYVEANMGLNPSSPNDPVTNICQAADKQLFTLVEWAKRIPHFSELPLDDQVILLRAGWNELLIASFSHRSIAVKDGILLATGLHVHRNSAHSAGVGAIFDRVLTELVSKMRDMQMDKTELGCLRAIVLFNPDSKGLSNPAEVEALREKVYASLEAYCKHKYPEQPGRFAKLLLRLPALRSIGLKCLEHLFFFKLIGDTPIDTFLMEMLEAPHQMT
Chain of Cellular tumor antigen p53 (Homo sapiens) (P04637 whole entry, looked up): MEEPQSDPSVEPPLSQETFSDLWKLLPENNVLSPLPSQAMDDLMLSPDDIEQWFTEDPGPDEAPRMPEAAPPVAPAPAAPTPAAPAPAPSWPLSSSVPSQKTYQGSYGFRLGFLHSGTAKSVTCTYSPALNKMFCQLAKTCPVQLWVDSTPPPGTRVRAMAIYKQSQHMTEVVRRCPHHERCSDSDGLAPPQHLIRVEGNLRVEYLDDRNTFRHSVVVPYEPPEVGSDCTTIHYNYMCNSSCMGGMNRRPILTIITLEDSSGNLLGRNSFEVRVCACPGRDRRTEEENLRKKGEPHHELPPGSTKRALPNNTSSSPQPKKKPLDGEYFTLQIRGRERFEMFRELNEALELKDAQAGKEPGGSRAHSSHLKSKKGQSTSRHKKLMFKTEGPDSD
Chain of Nuclear receptor subfamily 1 group I member 2 (Homo sapiens) (O75469 whole entry, looked up, the tested form may be a part): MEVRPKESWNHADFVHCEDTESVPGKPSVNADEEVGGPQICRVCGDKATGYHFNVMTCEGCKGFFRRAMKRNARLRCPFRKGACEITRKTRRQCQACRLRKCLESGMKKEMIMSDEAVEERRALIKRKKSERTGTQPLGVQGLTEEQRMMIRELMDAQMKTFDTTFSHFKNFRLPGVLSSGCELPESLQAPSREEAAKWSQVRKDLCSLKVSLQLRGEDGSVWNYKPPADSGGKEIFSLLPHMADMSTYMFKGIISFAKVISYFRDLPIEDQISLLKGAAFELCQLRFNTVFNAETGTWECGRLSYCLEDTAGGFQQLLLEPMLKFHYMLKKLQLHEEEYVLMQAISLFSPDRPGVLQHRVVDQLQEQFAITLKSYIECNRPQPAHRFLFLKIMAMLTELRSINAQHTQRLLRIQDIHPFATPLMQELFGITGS
Chain of human Peroxisome Proliferator-activated Receptor alpha (PPARa), PPARA (gene 5465) (Q07869 whole entry, looked up, the tested form may be a part): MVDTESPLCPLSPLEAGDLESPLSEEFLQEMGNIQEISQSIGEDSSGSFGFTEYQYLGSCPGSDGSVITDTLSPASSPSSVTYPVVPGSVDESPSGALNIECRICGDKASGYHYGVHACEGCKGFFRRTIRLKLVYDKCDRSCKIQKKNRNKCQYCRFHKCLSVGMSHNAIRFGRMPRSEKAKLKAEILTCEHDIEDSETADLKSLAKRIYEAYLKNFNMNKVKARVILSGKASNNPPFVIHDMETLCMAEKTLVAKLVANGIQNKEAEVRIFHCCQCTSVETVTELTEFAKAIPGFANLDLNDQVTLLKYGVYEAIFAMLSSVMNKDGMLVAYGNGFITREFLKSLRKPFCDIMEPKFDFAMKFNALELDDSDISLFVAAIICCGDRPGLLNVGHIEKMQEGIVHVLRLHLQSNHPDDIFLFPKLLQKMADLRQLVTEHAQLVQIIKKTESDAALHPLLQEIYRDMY
Chain of Peroxisome proliferator-activated receptor gamma (Homo sapiens) (P37231 whole entry, looked up): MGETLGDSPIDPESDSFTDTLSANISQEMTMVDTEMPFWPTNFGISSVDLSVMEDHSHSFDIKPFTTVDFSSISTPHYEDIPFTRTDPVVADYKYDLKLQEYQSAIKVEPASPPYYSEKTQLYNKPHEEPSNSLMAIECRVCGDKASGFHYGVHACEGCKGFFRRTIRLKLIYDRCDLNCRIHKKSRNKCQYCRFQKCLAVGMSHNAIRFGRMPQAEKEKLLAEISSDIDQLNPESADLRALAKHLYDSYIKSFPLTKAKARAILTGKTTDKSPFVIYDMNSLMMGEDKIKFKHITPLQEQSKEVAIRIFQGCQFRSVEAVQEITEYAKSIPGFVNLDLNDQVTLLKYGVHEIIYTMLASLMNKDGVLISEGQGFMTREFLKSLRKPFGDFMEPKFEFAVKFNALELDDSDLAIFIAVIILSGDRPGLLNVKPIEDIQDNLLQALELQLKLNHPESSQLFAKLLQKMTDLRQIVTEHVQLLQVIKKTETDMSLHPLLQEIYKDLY
Chain of human RAR-related Orphan Receptor gamma (RORg), RORC (gene 6097) (P51449 whole entry, looked up, the tested form may be a part): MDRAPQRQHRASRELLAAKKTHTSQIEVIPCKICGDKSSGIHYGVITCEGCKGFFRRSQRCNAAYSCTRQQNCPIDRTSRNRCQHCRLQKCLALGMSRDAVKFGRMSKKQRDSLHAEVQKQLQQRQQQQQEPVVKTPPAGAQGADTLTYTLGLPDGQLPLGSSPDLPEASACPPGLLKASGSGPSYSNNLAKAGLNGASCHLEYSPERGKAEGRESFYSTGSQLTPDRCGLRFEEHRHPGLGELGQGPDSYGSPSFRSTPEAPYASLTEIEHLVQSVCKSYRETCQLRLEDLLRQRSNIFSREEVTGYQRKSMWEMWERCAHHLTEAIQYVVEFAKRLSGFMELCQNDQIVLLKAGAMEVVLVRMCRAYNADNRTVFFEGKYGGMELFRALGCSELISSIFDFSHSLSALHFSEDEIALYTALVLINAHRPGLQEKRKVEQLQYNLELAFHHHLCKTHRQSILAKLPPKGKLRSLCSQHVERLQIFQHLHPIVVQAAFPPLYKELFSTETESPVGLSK
Chain of human Peroxisome Proliferator-activated Receptor delta (PPARd), PPARD (gene 5467) (Q03181 whole entry, looked up, the tested form may be a part): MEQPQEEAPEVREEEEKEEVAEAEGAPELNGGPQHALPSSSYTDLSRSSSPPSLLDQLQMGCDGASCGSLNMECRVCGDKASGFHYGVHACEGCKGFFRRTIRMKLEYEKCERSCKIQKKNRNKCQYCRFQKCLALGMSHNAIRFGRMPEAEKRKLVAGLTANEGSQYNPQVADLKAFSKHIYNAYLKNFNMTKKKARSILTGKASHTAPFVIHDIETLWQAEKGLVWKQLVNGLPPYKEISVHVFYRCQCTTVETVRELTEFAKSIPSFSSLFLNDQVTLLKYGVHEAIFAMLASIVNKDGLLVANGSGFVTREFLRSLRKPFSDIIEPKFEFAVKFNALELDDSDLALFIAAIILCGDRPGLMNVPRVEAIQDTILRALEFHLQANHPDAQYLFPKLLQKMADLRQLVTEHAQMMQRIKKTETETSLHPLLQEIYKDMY
Chain of human Retinoic Acid Receptor gamma (RARg), RARG (gene 5916) (P13631 whole entry, looked up, the tested form may be a part): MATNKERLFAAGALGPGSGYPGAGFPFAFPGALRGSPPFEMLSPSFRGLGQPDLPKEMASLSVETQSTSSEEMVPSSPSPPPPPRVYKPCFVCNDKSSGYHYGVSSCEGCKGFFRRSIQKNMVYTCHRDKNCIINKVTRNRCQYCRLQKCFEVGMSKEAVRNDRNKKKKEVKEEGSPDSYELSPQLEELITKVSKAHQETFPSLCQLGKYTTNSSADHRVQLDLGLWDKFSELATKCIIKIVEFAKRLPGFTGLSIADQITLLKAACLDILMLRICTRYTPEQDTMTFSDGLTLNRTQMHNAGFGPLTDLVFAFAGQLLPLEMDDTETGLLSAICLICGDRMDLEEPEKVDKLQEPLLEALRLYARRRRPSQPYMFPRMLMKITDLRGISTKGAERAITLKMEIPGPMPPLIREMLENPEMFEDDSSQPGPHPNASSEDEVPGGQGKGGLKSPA
Chain of Retinoic acid receptor alpha (Homo sapiens) (P10276 whole entry, looked up, the tested form may be a part): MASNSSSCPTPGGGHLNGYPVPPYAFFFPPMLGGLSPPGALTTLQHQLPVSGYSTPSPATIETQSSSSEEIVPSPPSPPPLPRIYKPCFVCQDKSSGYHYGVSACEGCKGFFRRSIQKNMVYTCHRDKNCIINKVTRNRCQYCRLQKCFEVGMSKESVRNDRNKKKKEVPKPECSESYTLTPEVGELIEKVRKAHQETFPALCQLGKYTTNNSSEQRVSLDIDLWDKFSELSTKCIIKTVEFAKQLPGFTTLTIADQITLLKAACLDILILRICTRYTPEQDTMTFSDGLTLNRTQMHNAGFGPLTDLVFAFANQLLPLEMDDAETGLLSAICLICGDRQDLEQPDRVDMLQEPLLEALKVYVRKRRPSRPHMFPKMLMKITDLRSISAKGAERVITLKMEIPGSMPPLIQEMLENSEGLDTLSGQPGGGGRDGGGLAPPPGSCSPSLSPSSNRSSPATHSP

As to `NC(=O)O`, the outcome in [1], in assay [2], in [3], in assay [4], in assay [5] and in assay [6] was inactive. In addition, the outcome in assay [7], in [8], in assay [9], in assay [10], in [11] and in [12] was inactive. Besides, the compound was classed as inactive in [13], in assay [14], in [15] and in assay [16].
As to `O=[N+]([O-])c1ccc2c3c(cccc13)CC2`, the compound was called inactive in assay [1], in assay [2], in [4], in [5], in assay [6] and in [8]. Further, the result in assay [9], in assay [11], in assay [17], in assay [12], in assay [19] and in [16] was inactive. Moreover, the half-maximal activity concentration (AC50) in assay [3] is 6.63 µM (active); in assay [7], 20 µM (active); in assay [18], 22.7 µM (active); in [13], 2.41 µM (active).
`C=CC(=O)OCCCCCC(C)C`: the result in assay [1], in [2], in [3], in assay [4], in assay [5] and in [6] was inactive. Further, the outcome in assay [7], in assay [8], in [9], in assay [10], in assay [20] and in [11] was inactive. The result in assay [12], in assay [18], in assay [13], in [15] and in assay [16] was inactive.
